In PubChem BioAssay (NCATS):
Values joined by “and” are separate entries in the source; they are usually repeats but may differ in a detail not shown here. Identical values can stand only once. Inconclusive results are not listed. A call without a number means that no potency is given here. A number with no mark means an inactive call. Active and inactive are the calls of the source. The call rests on the fitted dose curve; in most records, active means well fitted curve in the direction sought with a large enough effect; inconclusive means small, poorly fitted or top-dose-only effect, or another doubt; inactive means no such curve, though single readings can be large; an effect the other way counts as inactive or inconclusive.

Columns and labels:
[1] = Viability qHTS for spleen associated tyrosine kinase inhibitor (SYKi) naive MV4-11 cells (AID 1963823); further: nearly all actives have a fitted effect of over 40% in size
In short: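 Read-out: CellTiter-Glo luminescence. Exposure: 72 hr, 37 C, 5% CO2, 95% humidity. Cells: MV4-11 without SYK inhibitor history, 500/well, qHTS format.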

[2] = Quantitative highthroughput screen to assess conditional lethalithy of NOMO1 cells grown in RPMI1640 with dialyzed fetal bovine serum (RPMI+ds) (AID 1963877); further: nearly all actives have a fitted effect of over 30% in size; on Viability: series mostly up to about 46 µM
In short: (§1)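 Each medium arm—HPLM with 10% dialyzed FBS, or RPMI1640 with 5 mM glucose and 10% untreated or dialyzed FBS—was screened against an 11-point, 3-fold compound titration for 48 h at 37 °C, with CellTiter-Glo luminescence as endpoint.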

[3] = Quantitative highthroughput screen to assess conditional lethalithy of NOMO1 cells grown in Human Plasma-Like Medium with dialyzed fetal bovine serum (HPLM+ds) (AID 1963878); further: nearly all actives have a fitted effect of over 35% in size
In short: as §1

[4] = Quantitative highthroughput screen to assess conditional lethalithy of P12 Ichikawa cells grown in RPMI1640 with dialyzed fetal bovine serum (RPMI+ds) (AID 1963880); conditions: Potency: P12-Ichikawa viability; further: nearly all actives have a fitted effect of over 35% in size
In short: as §1

[5] = Quantitative highthroughput screen to assess conditional lethalithy of SEM cells grown in Human Plasma-Like Medium with dialyzed fetal bovine serum (HPLM+ds) (AID 1963882); further: nearly all actives have a fitted effect of over 35% in size; on Viability: series mostly up to about 46 µM
In short: as §1

[6] = Quantitative highthroughput screen to assess conditional lethalithy of SEM cells grown in RPMI1640 with unreated serum (RPMI+s) (AID 1963883); further: nearly all actives have a fitted effect of over 35% in size
In short: as §1

[7] = Quantitative highthroughput screen to assess conditional lethalithy of SEM cells grown in RPMI1640 with dialyzed fetal bovine serum (RPMI+ds) (AID 1963884); further: nearly all actives have a fitted effect of over 35% in size; on Viability: series mostly up to about 46 µM
In short: as §1

[8] = Cellular viability qHTS for adrenocortical cancer (ACC) cell line NCI-H295R (AID 1963990); further: nearly all actives have a fitted effect of over 60% in size
In short: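 Viability of NCI-H295R after 48 h of treatment (final up to 46 uM) measured through cellular ATP luminescence.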

[9] = Quantitative highthroughput screen to assess conditional lethalithy of NOMO1 cells grown in RPMI1640 with untreated serum (RPMI+s) (AID 1963876); further: nearly all actives have a fitted effect of over 35% in size
In short: as §1

[10] = Quantitative highthroughput screen to assess conditional lethalithy of P12 Ichikawa cells grown in Human Plasma-Like Medium with dialyzed fetal bovine serum (HPLM+ds) (AID 1963879); conditions: Potency: viability; further: nearly all actives have a fitted effect of over 35% in size; on Viability: series mostly up to about 46 µM
In short: as §1

[11] = Quantitative highthroughput screen to assess conditional lethalithy of P12 Ichikawa cells grown in RPMI1640 with untreated serum (RPMI+s) (AID 1963881); conditions: Potency: viability; further: nearly all actives have a fitted effect of over 35% in size; on Viability: series mostly up to about 46 µM
In short: as §1

[12] = Cellular viability qHTS for adrenocortical cancer (ACC) cell line SW-13 (AID 1963989); conditions: SW-13 ACC cells viability, CellTiter-Glo, 48 h; activity (max response): hits give low values; further: nearly all actives have a fitted effect of over 65% in size;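 on activity (max response): cells grown in serum-free medium with ITS supplement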
In short: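 Here, serum-free SW-13 cultures were dosed up to 46 uM. Following 48 h, ATP-dependent luminescence (CellTiter-Glo) reported viable cells, and logistic modeling produced IC50 values.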
Potency means the concentration at half of the fitted maximal effect.

Structure (SMILES)	Potency [1]	Potency [2]	Potency [3]	Potency [4]	Potency [5]	Potency [6]	Potency [7]	Potency [8]	Potency [9]	Potency [10]	Potency [11]	activity (max response) [12]	Potency [12]
Cc1cnc(NC(=O)Nc2cc(Br)c(C)cc2OC[C@@H]2CNCCO2)cn1	1.32 µM (active)	1.66 µM (active)	1.18 µM (active)	13.2 µM (active)	0.526 µM (active)	0.935 µM (active)	0.59 µM (active)	2.51 µM (active)	–	–	–	–	–
COc1ccccc1OCC(O)CN1CCN(CC(=O)Nc2c(C)cccc2C)CC1 (configuration not stated)	inactive	–	inactive	inactive	–	inactive	inactive	inactive	inactive	inactive	inactive	1.47% and 6.99%	–
Cc1ccc(S(=O)(=O)N[C@@H](Cc2ccccc2)C(=O)CCl)cc1	9.34 µM (active)	inactive	–	–	–	–	–	22.4 µM (active)	inactive	–	–	–	–
O=C1c2cccc(O)c2C(=O)c2c(O)cc(CO)cc21	8.33 µM (active)	inactive	–	inactive	inactive	inactive	inactive	inactive	inactive	inactive	inactive	13.5%	–
C[C@H]1[C@@H](OC(=O)CCC(=O)O)O[C@@H]2O[C@@]3(C)CC[C@@H]4[C@H](C)CC[C@@H]1[C@@]24OO3	0.934 µM (active)	1.32 µM (active)	–	6.62 µM (active)	4.69 µM (active)	3.72 µM (active)	4.18 µM (active)	17.8 µM (active)	1.66 µM (active)	11.8 µM (active)	–	–	–
N[C@@H](Cc1ccc(O)c(O)c1)C(=O)O	inactive	inactive	–	inactive	inactive	inactive	inactive	inactive	inactive	inactive	inactive	3.64%	–
Cc1ccccc1C(OCCN(C)C)c1ccccc1 (configuration not stated)	inactive	inactive	–	inactive	inactive	inactive	–	inactive	inactive	inactive	–	14.3%	–
O=C1Cc2cc(CCN3CCN(c4nsc5ccccc45)CC3)c(Cl)cc2N1	11.9 µM (active) and 9.2 µM (active)	inactive	–	inactive	inactive	–	inactive	–	inactive	inactive	inactive	–	–
CCC[C@H]1C[C@H](C(=O)N[C@@H]([C@@H]2O[C@@H](SC)[C@@H](O)[C@@H](O)[C@@H]2O)[C@H](C)Cl)N(C)C1	inactive	–	–	–	inactive	inactive	inactive	–	inactive	–	–	–	–
Cc1cc(Cl)ccc1OCCCC(=O)NO	14.8 µM (active)	–	–	1.48 µM (active)	9.35 µM (active)	10.5 µM (active)	9.35 µM (active)	1.26 µM (active)	14.8 µM (active)	–	–	–	–
CN(CCOc1ccc(NS(C)(=O)=O)cc1)CCc1ccc(NS(C)(=O)=O)cc1	inactive	inactive	–	inactive	inactive	inactive	–	inactive	inactive	inactive	inactive	0.645% and 1.15%	–
COc1cc2c(cc1OC)[C@@H]1C(=O)c3ccc4c(c3O[C@@H]1CO2)C=CC(C)(C)O4	103 nM (active) and 93.4 nM (active)	–	20.9 µM (active)	18.7 µM (active)	–	2.64 µM (active)	16.6 µM (active)	20 µM (active)	23.5 µM (active)	18.7 µM (active)	6.62 µM (active)	–	178 nM (active)
COc1ccnc(CS(=O)c2nc3ccc(OC(F)F)cc3[nH]2)c1OC (configuration not stated)	inactive	inactive	inactive	inactive	inactive	inactive	inactive	inactive	–	inactive	inactive	-15.5% and -5.64%	–
COc1cc2c(c(OC)c1OC)-c1ccc(OC)c(=O)cc1[C@@H](NC(C)=O)CC2	23.7 nM (active) and 18.6 nM (active)	–	–	–	–	inactive	–	92 nM (active) and 100 nM (active)	inactive	–	–	–	25.9 nM (active) and 35.5 nM (active)
CCCCN(CCCC)C(=O)CN1C[C@H](c2ccc3c(c2)OCO3)[C@@H](C(=O)O)[C@@H]1c1ccc(OC)cc1	16.6 µM (active)	–	–	inactive	2.09 µM (active)	–	–	inactive	inactive	inactive	–	-6%	–
Clc1ccc(C(c2ccccc2Cl)C(Cl)Cl)cc1 (configuration not stated)	inactive	inactive	inactive	–	–	–	–	13 µM (active)	–	inactive	inactive	-27.3%	–
CC1(C)Cc2c(sc(NC(=S)NC(=O)c3ccccc3)c2C(=O)O)CO1	14.8 µM (active)	inactive	–	inactive	inactive	inactive	inactive	inactive	–	inactive	inactive	11%	–
